49 molecules from PubChem BioAssay AID1839 (Johns Hopkins Ion Channel Center, 2009) can be followed below.

Hit rate of the full screen: of about 2,400 compounds, about 220 (9.2%) were called active. This is one part of a sample in which actives are shown more often than they occur. A number with no mark means an inactive call.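 The calls were made as follows: active = signal change above the mean of dofetilide-free buffer controls plus 3 SD, so a positive margin; inactive = the rest.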

This assay in a line: nonspecific flux effects in parental CHO-K1, confirmation, counter-screen for hERG block protection project, cell-based, CHO-K1 parental line, FluxOR thallium flux (AID 1839).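 Also: compounds applied alone with no dofetilide to cells lacking hERG.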 To be noted: CHO-K1 parental cells, FluxOR thallium flux fluorescence; at 10 µM. A general note: The purpose of a counterscreen is to sort out artefacts and off-target activity.
Consider `Oc1c(Br)cc(Br)cc1C=Nc1cccc2ncccc12`, for which the signal change vs control minus 3*SD hit threshold (margin above threshold, higher = more increase) is -0.4%.
As for `CCNC(=S)N/N=C1\C(=O)c2cccc3cccc1c23`, the signal change vs control minus 3*SD hit threshold (margin above threshold, higher = more increase) is -16.8%.
With `COc1ccccc1C(=O)NNC(=O)C(=O)Nc1ccc(C)c(Cl)c1`, the signal change vs control minus 3*SD hit threshold (margin above threshold, higher = more increase) is 55.4% (active).
To `COc1ccc(-c2csc(NC(=S)NC(=O)c3ccco3)n2)cc1` belongs -14%; to `O=C(Nc1ncc(Br)s1)C(Cc1ccccc1)n1cccc1` (centres undefined), 6.9% (active).
Turning to `CC(=O)OCC1O[C@@H](O[C@@H]2C[C@H]3C(C)(C)[C@H](OC(C)=O)CC[C@]3(C)[C@H]3CC[C@]45C[C@]4(CC[C@H]5[C@@H](C)C[C@@H](O)[C@H](O)C(C)(C)O)[C@@]32C)[C@H](O)[C@@H](O)[C@@H]1O` (some centres undefined), the signal change vs control minus 3*SD hit threshold (margin above threshold, higher = more increase) is -4.8%.
Take `O=C(NC(=S)Nc1nc2ccccc2s1)c1ccco1`: the signal change vs control minus 3*SD hit threshold (margin above threshold, higher = more increase) is 9.2% (active).
Regarding `NC(=O)c1nn2c(C(F)(F)F)cc(-c3ccccc3)nc2c1Br`, the signal change vs control minus 3*SD hit threshold (margin above threshold, higher = more increase) is -26%.
With `CC(C)Sc1nc2ccccc2n2cnnc12`, the signal change vs control minus 3*SD hit threshold (margin above threshold, higher = more increase) was -29.7%.
As for `O=[N+]([O-])c1cccnc1Sc1n[nH]c(-c2ccc(Cl)cc2)n1`, the figure is -19.6%.
To `Cc1ccc(Nc2cc(C)nn2-c2nc(C)cc(=O)[nH]2)cc1` belongs 15.1% (active); to `Cn1c(=O)c2sc3c(c2n(CC(=O)Nc2ccccc2)c1=O)COC(C)(C)C3`, -33%; to `CCOC(=O)CC(=O)CSc1nc2c(C)c(C)ccc2cc1C`, -25%.
Consider `COc1ccc(N2CCN(C(=S)Nc3cccc(OC)c3)CC2)cc1`, for which the signal change vs control minus 3*SD hit threshold (margin above threshold, higher = more increase) is -27%.
On to `COc1ccccc1N=Nc1ccc(O)c2ncccc12`, for which the signal change vs control minus 3*SD hit threshold (margin above threshold, higher = more increase) was -39%.
For `O=C(Nc1nc2c(Br)cc(Br)cc2c(=O)s1)C1CCC1`, the signal change vs control minus 3*SD hit threshold (margin above threshold, higher = more increase) was -21%.
Regarding `O=C(NC(=S)NCCC1=CCCCC1)c1ccco1`, the signal change vs control minus 3*SD hit threshold (margin above threshold, higher = more increase) was 22.8% (active).
Take `S=c1nc(-c2ccccc2)[nH]c2ccc(Br)cc12`: the signal change vs control minus 3*SD hit threshold (margin above threshold, higher = more increase) is 52.8% (active).
In the case of `Cc1nc(NCCc2ccc(S(N)(=O)=O)cc2)c2c(C)c(C)sc2n1`, the signal change vs control minus 3*SD hit threshold (margin above threshold, higher = more increase) was -24.9%.
To `Oc1ccc(Cl)cc1C1=NNC(c2cccs2)C1` (centres undefined) belongs -19.1%; to `Cc1ccccc1-c1nnn(CC(=O)NCc2ccc3c(c2)OCO3)n1`, -37.1%.
As for `CCc1ccc2nc(NC(=O)c3cc(C)on3)sc2c1`, the signal change vs control minus 3*SD hit threshold (margin above threshold, higher = more increase) was -21.2%.
Turning to `COc1ccc2nc(NC(=S)NC(=O)c3ccco3)sc2c1`, the signal change vs control minus 3*SD hit threshold (margin above threshold, higher = more increase) is 0.7% (active).
Take `NC(=O)Cn1c2[n+](c3ccccc31)CC(O)CS2` (centres undefined): the signal change vs control minus 3*SD hit threshold (margin above threshold, higher = more increase) is -25.7%.
`COc1cccc(CCNS(=O)(=O)CCNC(=O)c2cccc(OC)c2)c1`: the signal change vs control minus 3*SD hit threshold (margin above threshold, higher = more increase) was -25.6%.
Take `CC(C)CCn1c(=S)[nH]c2ncccc2c1=O`: the signal change vs control minus 3*SD hit threshold (margin above threshold, higher = more increase) was -18.3%.
For the molecule `CC(=O)Oc1c(-c2ccco2)oc2ccccc2c1=O`, the signal change vs control minus 3*SD hit threshold (margin above threshold, higher = more increase) was -12.5%.
Take `CCC1CCCCN1C(=S)NC(=O)c1ccc([N+](=O)[O-])cc1` (centres undefined): the signal change vs control minus 3*SD hit threshold (margin above threshold, higher = more increase) was -2.3%.
Consider `CSC1=C(C#N)C(CC(C)C)C2=C(CCCC2=O)N1` (centres undefined), for which the signal change vs control minus 3*SD hit threshold (margin above threshold, higher = more increase) was -26.3%.
Consider `COc1ccc(OC)c(S(=O)(=O)NCc2cn3cccc(C)c3n2)c1`, for which the signal change vs control minus 3*SD hit threshold (margin above threshold, higher = more increase) is -37.6%.
Regarding `CCOC(=O)C1=NN(C(=O)c2ccc(OC)cc2)C(O)(c2ccc(Cl)cc2)C1` (centres undefined), the signal change vs control minus 3*SD hit threshold (margin above threshold, higher = more increase) was 14.4% (active).
As for `O=C(CC1CCCC1)Nc1ccc2c(c1)CCC2`, the figure is -18.5%.
For `CCc1nnc(NC(=O)CSc2nc(-c3ccccc3)cc(-c3ccc(OC)cc3)c2C#N)s1`, the signal change vs control minus 3*SD hit threshold (margin above threshold, higher = more increase) is -33.2%.
As to `O=C(Nc1ccccc1)OCCCCCOC(=O)Nc1ccccc1`, the signal change vs control minus 3*SD hit threshold (margin above threshold, higher = more increase) is -25.4%.
Turning to `CC1Cc2ccccc2N1C(=S)NC(=O)c1cccc(Br)c1` (centres undefined), the signal change vs control minus 3*SD hit threshold (margin above threshold, higher = more increase) is 48.8% (active).
Turning to `C=CCNC(=S)NC(=O)c1ccc(C)c(Br)c1`, the signal change vs control minus 3*SD hit threshold (margin above threshold, higher = more increase) was -26.8%.
`Cc1[nH]n2c(=O)cc(C(C)C)nc2c1-c1ccccc1`: the signal change vs control minus 3*SD hit threshold (margin above threshold, higher = more increase) was -21.7%.
Turning to `Cc1ccc(C(=O)NNC(=S)NC(=O)c2ccccc2)cc1`, the signal change vs control minus 3*SD hit threshold (margin above threshold, higher = more increase) is -43.2%.
On to `O=C(O)c1ccc(N=NNc2cccc([N+](=O)[O-])c2)cc1`, for which the signal change vs control minus 3*SD hit threshold (margin above threshold, higher = more increase) was -26.6%.
To `O=c1c2cc(Cl)ccc2nc(-c2ccc([N+](=O)[O-])cc2)n1O` belongs 4.5% (active); to `O=c1cc(-c2ccccc2)cc(-c2ccccc2)n1O`, -22.5%.
Regarding `CCOC(=O)C1CCCCN1Cc1ccc(F)cc1` (centres undefined), the signal change vs control minus 3*SD hit threshold (margin above threshold, higher = more increase) was -18.3%.
Consider `CC1Cc2ccccc2N1C(=S)NC(=O)c1ccc(Cl)cc1Cl` (centres undefined), for which the signal change vs control minus 3*SD hit threshold (margin above threshold, higher = more increase) was 23.8% (active).
As for `Cc1ccc(C(C)NC(=O)c2cccs2)cc1C` (centres undefined), the figure is -16.2%; as for `c1ccc(CCCNc2ncnc3nc[nH]c23)cc1`, -18.5%; as for `CC(=O)c1c(NC(=O)c2ccccc2)[nH]c(-c2ccccc2)nc1=S`, -26.3%.
`CC(C)(C)c1cc(C(=O)NNC(=O)c2ccc(Cl)cc2)no1`: the signal change vs control minus 3*SD hit threshold (margin above threshold, higher = more increase) is -1.2%.
As to `Cc1ccc(NC(=S)N2CCN(c3ccccc3F)CC2)c(C)c1`, the signal change vs control minus 3*SD hit threshold (margin above threshold, higher = more increase) is -24.2%.
As to `Oc1c(Cl)cc(Cl)cc1C=Nc1ccc(Br)cc1`, the signal change vs control minus 3*SD hit threshold (margin above threshold, higher = more increase) was 12.8% (active).
